High-throughput results as filed in PubChem.
NOTCH agonist = agonists of NOTCH signaling; NOTCH signaling luciferase reporter cells, luminescence; activation, % at 2.5 µM; hit rate 0.4% among 15,000; AID 434982; in the data active = activation above about 2.2%
S1P1 ag = S1P1 (human) receptor agonism; S1P1 agonist cell-based reporter assay; activation, % at 4.5 µM; hit rate 1.5% among 16,000; P21453; in the data active = activation above about 80%
rat GALR2 ag = GALR2 (rat) receptor agonism | O08726 | cell-based GALR2 agonist screen | activation, % at 10 µM | hit rate 0.5% among 16,000 | AID 833; in the data active = activation above about 15%
Target sequence (O08726 whole entry, looked up): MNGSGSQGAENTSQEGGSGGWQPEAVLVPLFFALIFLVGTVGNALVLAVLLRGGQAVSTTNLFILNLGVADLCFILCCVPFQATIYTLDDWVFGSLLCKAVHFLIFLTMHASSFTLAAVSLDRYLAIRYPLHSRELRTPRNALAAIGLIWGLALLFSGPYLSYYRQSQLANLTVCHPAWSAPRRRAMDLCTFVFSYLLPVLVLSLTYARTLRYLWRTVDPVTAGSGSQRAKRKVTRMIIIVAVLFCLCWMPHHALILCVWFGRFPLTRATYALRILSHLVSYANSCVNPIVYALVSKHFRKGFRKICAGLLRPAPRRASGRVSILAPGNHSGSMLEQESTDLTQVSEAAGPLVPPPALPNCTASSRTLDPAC
* marks the source's active call; other numbers are inactive results; . = no result given. Most compounds without a hit are left out; they make up all but 2.2% or so of the library.

SMILES	NOTCH agonist	S1P1 ag	rat GALR2 ag
FC(F)(F)c1cccc(Nc2nnc(-c3cccnc3)s2)c1	0	0	-3
COC(=O)CN=C/C(C(C)=O)=C(\C)O	0	-1	-4
Cn1cc(C(=O)Nc2cc(F)ccc2F)c(C(F)(F)F)n1	.	-11	-9
COC(=O)c1cccc2cc[nH]c12	0	6	-1
CCCNC(=O)c1cc([N+](=O)[O-])cc2c1-c1ccc([N+](=O)[O-])cc1C2=O	0	9	-10
CCN(c1ccccc1)S(=O)(=O)c1cc([N+](=O)[O-])ccc1N	-1	100*	-7
CC(=O)c1csc(Nc2ccc(Cl)cc2)n1	2.2*	-17	-4
Cc1ccc2cc(NC(=O)c3cnc4ccccc4n3)ccc2n1	0	-14	-6
O=C(COc1ccc(SC(F)(F)F)cc1)NNC(=O)Nc1ccc(Cl)cc1	0	-15	-5
NC1=NNC(=O)/C1=C\c1cc([N+](=O)[O-])ccc1N1CCOCC1	0	-3	25*
Cc1csc2ncnc(NNC(=O)c3ccc(Cl)cc3)c12	-1	35	-11
Cc1c(C)n(Cc2ccc(Br)cc2)c(=O)n(Cc2ccc(Br)cc2)c1=O	0	102*	-10
FC(F)(F)c1cnc(NCc2cccnc2)c(Cl)c1	0	11	-9
COc1ccc(C(=O)Nc2ccc(N3CCN(c4ncccc4C(F)(F)F)CC3)nc2)cc1	-1	93*	-6
Oc1[nH]c2ccccc2c1N=Nc1nc(-c2ccc(Br)cc2)cs1	0	82*	-7
Cc1noc(NC(=O)NC(=O)c2cc(F)c(N(C)C)c(F)c2)c1C	-1	19	36*
COc1ccc(C(=O)NC(=Nc2c(C)cccc2C)SC)cc1	-1	101*	-10
Cc1csc(SCC(=O)NNC(=O)c2c(F)cccc2Cl)n1	-1	-5	-5
N/C(=N\OC(=O)c1cccc(C(F)(F)F)c1)c1ccc(OCC(F)(F)F)nc1	-1	84*	-6
Cc1c(CC(=O)NNS(=O)(=O)c2ccccc2C(F)(F)F)sc2ccc(Cl)cc12	0	19	-7
COc1ccc(C(=O)N/N=C(/C(=O)O)c2ccccc2)cc1	0	-11	-3
CCOC(=O)C(=CNNC(=O)c1ccccc1-n1cccc1)C(=O)OCC	-1	12	-5
CC(NC(=S)N/N=C/c1cc(Cl)cc(Cl)c1O)c1ccccc1 (stereo unspecified)	-1	-17	27*
COc1ccc(C(=O)NNc2c([N+](=O)[O-])cc(C(F)(F)F)cc2[N+](=O)[O-])cc1	1	61	-4
COC(=O)c1cc(NC(=O)c2c(-c3c(Cl)cccc3Cl)noc2C)ccc1N1CCOCC1	0	-1	-5
SMILES	NOTCH agonist	S1P1 ag	rat GALR2 ag
COc1ccc(NC(=O)c2ccc(-c3ccccc3F)cc2)cc1	0	11	-2
CSc1sc(C(=O)NC(=O)Nc2ccc(Cl)cc2)c2c1-c1nocc1CC2	1	108*	-3
CNc1nnc(SCc2csc3ccccc23)s1	.	118*	-6
CC1CC(=O)Nc2ccccc2N1S(=O)(=O)c1ccc(F)cc1F (stereo unspecified)	0	-1	-4
O=C(Nc1nnc(C(F)(F)F)s1)c1ccccc1	0	9	-6
O=C(Cn1nnc(N2CCCCC2)n1)N/N=C/c1ccccn1	-5	-30	-4
c1ccc2c(c1)-c1ccccc1C2c1ccncc1	2.3*	9	-4
Cn1c(=O)c2c(N)c([N+](=O)[O-])c(=O)n(C)c2n(C)c1=O	0	18	-4
CC(ONC(=O)c1cc(C(F)(F)F)cc(C(F)(F)F)c1)C(=O)Nc1ccc(Cl)cc1 (stereo unspecified)	0	110*	-8
O=C1c2ccccc2S(=O)(=O)N1CCS(=O)(=O)c1ccc(Cl)cc1Cl	-1	91*	-2
N/C(=N\OC(=O)c1ccc(Cl)cc1)c1ccno1	-1	8	-3
COc1ccc2nc3ccccc3c(N)c2c1	0	-14	-3
N#C/C(=N\Nc1ccc(OC(F)(F)F)cc1)C(=O)c1ccsc1	1	107*	-10
FC(F)(F)c1cccc(-c2noc(-c3ccc(-c4cccs4)s3)n2)c1	1	20	-7
Oc1c(Cl)cc(Cl)cc1/C=N/NC(=S)NNc1ccccc1	0	54	-3
Cc1ccc2nc(-c3ccc(NS(=O)(=O)c4c(C)noc4C)cc3)sc2c1	0	11	-5
O=C(c1cc2ccccc2s1)N1CCN(C(c2ccccc2)c2ccccc2)CC1	0	83*	-1
CN(CCC#N)c1ccc(/C=C2/NC(=O)NC2=O)cc1	0	25	-7
O=C(Nc1ccc(N2CCN(c3ncccc3C(F)(F)F)CC2)nc1)Nc1ccc(F)cc1F	0	19	-4
COc1cc(Sc2ccc(Cl)cc2)ccc1[N+](=O)[O-]	0	7	-2
CS(=O)(=O)/C(C#N)=C\c1ccc(Cl)s1	-1	-5	-5
